Compounds with a hit are over-represented: about 2% of the library has one in this group of screens.
PG9 Ab binder: small molecules binding HIV-1 gp120 antibody PG9; TR-FRET gp120-PG9 antibody binding; AID 624416; inhibition, % at 6.7 µM; 360,000 tested, 0.43% active; in the data active means inhibition above about 8.5%
Rev-erbA mod: modulates human Rev-erb alpha binding to DNA; Rev-erbα–FITC-DNA binding, fluorescence polarization, 90 min; AID 1259318; 370,000 tested, 0.79% active; activity, % at 10 µM; P20393;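 active means activity above about 14%, limit read from the data; passing the limit was not always enough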;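 further: 0% = DMSO wells with 35 nM protein and 100% = DMSO wells with 750 nM protein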
ABCB6 inh MLPCN: human ABCB6 transporter inhibition. 360,000 tested, 0.19% active. AID 602162. fluorescence ratio to DMSO, % at 10 µM. K562-ABCB6 porphyrin accumulation, flow cytometry, 1 h; active compounds read low;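 active means fluorescence ratio to DMSO below 75%, the collection mean minus 3 SD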;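 further: signal is porphyrin accumulated inside mitochondria; 100% equals median channel fluorescence of DMSO control wells; lower ratio means ABCB6 inhibition with less porphyrin fluorescence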
Exocytosis inh: lytic granule exocytosis inhibition. TALL-104 LAMP-1 surface exposure, flow cytometry; cells stimulated with thapsigargin and PMA. 360,000 tested, 0.66% active. AID 651702. inhibition, % at 10 µM;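 active means inhibition above about 55%, limit read from the data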
VLA-4 inh: inhibition in a human VLA-4 binding assay; P13612; VLA-4 expressing cells, ligand binding flow cytometry; inhibition, % (about 7 µM as worked out from the volumes in the protocol); 330,000 tested, 0.2% active; AID 2557; in the data active means inhibition above about 50%
Target sequence (P13612 whole entry, looked up): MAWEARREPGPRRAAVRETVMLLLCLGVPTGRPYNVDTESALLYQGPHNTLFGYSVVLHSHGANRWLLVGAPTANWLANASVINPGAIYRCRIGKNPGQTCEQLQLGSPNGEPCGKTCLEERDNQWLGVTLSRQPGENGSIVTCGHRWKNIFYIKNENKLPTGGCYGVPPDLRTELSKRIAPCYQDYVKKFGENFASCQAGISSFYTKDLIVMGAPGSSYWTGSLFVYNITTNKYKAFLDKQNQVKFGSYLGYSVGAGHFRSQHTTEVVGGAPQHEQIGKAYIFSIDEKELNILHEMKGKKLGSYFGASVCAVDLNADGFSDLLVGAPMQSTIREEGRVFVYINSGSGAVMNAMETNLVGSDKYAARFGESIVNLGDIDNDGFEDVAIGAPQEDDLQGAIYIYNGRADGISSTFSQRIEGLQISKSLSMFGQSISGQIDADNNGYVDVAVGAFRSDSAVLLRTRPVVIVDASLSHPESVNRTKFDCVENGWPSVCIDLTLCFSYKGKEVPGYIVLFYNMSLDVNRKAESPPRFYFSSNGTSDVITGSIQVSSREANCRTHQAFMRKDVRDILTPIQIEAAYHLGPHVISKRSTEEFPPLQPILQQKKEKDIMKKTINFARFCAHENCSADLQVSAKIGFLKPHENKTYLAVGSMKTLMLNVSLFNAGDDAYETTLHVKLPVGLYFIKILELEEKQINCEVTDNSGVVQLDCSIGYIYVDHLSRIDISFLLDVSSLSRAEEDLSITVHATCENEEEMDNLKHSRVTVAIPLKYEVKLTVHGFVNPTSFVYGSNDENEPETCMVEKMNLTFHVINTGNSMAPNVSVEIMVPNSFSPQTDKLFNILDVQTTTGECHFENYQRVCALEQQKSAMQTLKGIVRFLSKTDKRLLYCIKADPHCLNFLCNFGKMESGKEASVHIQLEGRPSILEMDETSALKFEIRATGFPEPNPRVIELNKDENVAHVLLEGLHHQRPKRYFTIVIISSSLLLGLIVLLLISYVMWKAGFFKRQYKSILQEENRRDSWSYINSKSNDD
PG9 bind confirm: confirmation of small molecules binding HIV-1 gp120 antibody PG9; inhibition, % at 6.7 µM; TR-FRET PG9 antibody binding, biochemical; AID 651571; 1,500 tested, 90% active; shares compounds with PG9 Ab binder; in the data active means inhibition above about 9%
PGV04 Ab binding: PGV04 control antibody binding, counter-screen; shares compounds with PG9 Ab binder; TR-FRET PGV04 antibody-gp120 binding, biochemical; inhibition, % at 6.7 µM; 1,500 tested, 95% active; AID 651604; in the data active means inhibition above about 9.5%
PG9 binder DR: small molecules binding HIV-1 gp120 antibody PG9 | TR-FRET PG9 antibody-gp120 binding inhibition | 95 tested, under 10 active | AID 651848 | shares compounds with PG9 Ab binder | IC50, µM; in the data active means IC50 below about 10 µM
PGV04 DR counter: counter-screen for PG9 binders: binding to control antibody PGV04 | TR-FRET binding to control antibody PGV04 | 95 tested, 20% active | IC50, µM | shares compounds with PG9 Ab binder
PG126 DR counter: binds control antibody PG126 in PG9 counter-screen. shares compounds with PG9 Ab binder. TR-FRET binding to antibody PG126, counterscreen. IC50, µM. 95 tested, 20% active
NR1D1 mod conf: Rev-erb alpha (human) modulation, hit confirmation; activation, % at 25 µM; Rev-erb alpha FITC-DNA binding, fluorescence polarization, 90 min; shares compounds with Rev-erbA mod; 3,000 tested, 61% active;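 active means activation at or above a set limit, or at least 3 SD above the negative control mean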;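 further: 0% = 35 nM protein with DMSO and 100% = 750 nM protein high control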
RORg DNA counter: RORgamma DNA-binding activity, dose-response counter-screen. shares compounds with Rev-erbA mod. purified RORgamma protein-FITC-DNA binding, fluorescence polarization. IC50, µM. 910 tested, 8% active. AID 1259320;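 active means Compounds whose fitted half-maximal concentration for disrupting protein-DNA binding is below 10 micromolar; the record names Rev-erb in its text, so the target is in doubt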
* hit, by the source's call. Unless noted, no stated cut-off is given here; in the data, active means IC50 below about 9 µM; inactive means the rest.

For COC(=O)[C@]12C[C@H](CC(=O)N3CCN(C(=O)c4ccco4)CC3)C(=O)N(Cc3ccccc3)C1=C[C@H](C(C)C)O[C@@H]2C1CC1 the results were PG9 Ab binder 0 and Rev-erbA mod 2.
For O=C(c1cccc(C(F)(F)F)c1)N1CC[C@H]2[C@H](CCCN2Cc2ccccc2)C1 the results were Rev-erbA mod -1.
Screening N=c1c(C(=O)NCc2ccco2)cc2c(=O)n3ccccc3nc2n1Cc1ccccc1 returned PG9 Ab binder 1, Rev-erbA mod -6, ABCB6 inh MLPCN 104, Exocytosis inh 6 and VLA-4 inh 13.
Screening C(=Cc1c[nH]c2ccccc12)c1ccc2ccccc2n1 returned PG9 Ab binder -2, Rev-erbA mod 8, ABCB6 inh MLPCN 325 and Exocytosis inh -1.
For O=C(NCC(c1ccccc1)c1ccccc1)[C@H](Cc1c[nH]c2ccccc12)NC1(C(=O)NC2CCCCC2)CCC1 the results were Rev-erbA mod 5.
CCOc1ccc(C=NNC(=O)c2cc(-c3ccc(Cl)cc3)n[nH]2)cc1 was read as Rev-erbA mod 1.
`CC(C)C[C@@H]1COc2cccc(N3CCCC3)c2S(=O)(=O)N1C` gave Rev-erbA mod 0.
`Oc1ccc(Br)cc1C1Nc2ccccc2S1` (configuration not stated) gave PG9 Ab binder 25*, Rev-erbA mod 152*, ABCB6 inh MLPCN 100, Exocytosis inh -6, VLA-4 inh 14, PG9 bind confirm 21*, PGV04 Ab binding 44*, NR1D1 mod conf 89* and RORg DNA counter >40.
For O=C(CCCCCn1c(=S)[nH]c2ccc(N3CCOCC3)cc2c1=O)NCc1ccc2c(c1)OCO2 the results were PG9 Ab binder 21*, Rev-erbA mod 22*, ABCB6 inh MLPCN 93, Exocytosis inh 1, VLA-4 inh -3, PG9 bind confirm 17*, PGV04 Ab binding 24* and NR1D1 mod conf -25.
Cc1cccc2cc(C#N)c(SCC(=O)NCc3cccs3)nc12 was read as PG9 Ab binder 42*, Rev-erbA mod 87*, ABCB6 inh MLPCN 103, Exocytosis inh -1, VLA-4 inh 5, PG9 bind confirm 50*, PGV04 Ab binding 75*, NR1D1 mod conf 61* and RORg DNA counter inactive.
For C=C(C)CSc1nnc(-c2cc(-c3ccccc3)n[nH]2)n1N the results were Rev-erbA mod -6.
For Cc1cc(-n2c(SCC(=O)NCc3cccs3)nc3n[nH]c(C)c3c2=N)ccc1Cl the results were PG9 Ab binder 38*, Rev-erbA mod 43*, ABCB6 inh MLPCN 97, Exocytosis inh 2, VLA-4 inh 4, PG9 bind confirm 33*, PGV04 Ab binding 44* and NR1D1 mod conf 28*.
Screening COc1cc2nc(N(CCCN(C)C)C(=O)c3ccc(S(=O)(=O)N4CCc5ccccc5C4)cc3)sc2cc1OC returned PG9 Ab binder -1, Rev-erbA mod 4, ABCB6 inh MLPCN 94, Exocytosis inh 46 and VLA-4 inh 0.
Screening CCCOc1ccc(/C(O)=C2\C(=O)C(=O)N(c3ccccn3)C2c2ccccc2F)cc1C (configuration not stated) returned PG9 Ab binder 21*, Rev-erbA mod -4, ABCB6 inh MLPCN 102, Exocytosis inh -3, VLA-4 inh 5, PG9 bind confirm 17* and PGV04 Ab binding 24*.
Screening Cc1cc(C)c2nc(SCC(=O)Nc3cc(C)on3)c(C#N)cc2c1 returned PG9 Ab binder 28*, Rev-erbA mod 103*, ABCB6 inh MLPCN 100, Exocytosis inh -5, VLA-4 inh 5, PG9 bind confirm 52*, PGV04 Ab binding 75*, NR1D1 mod conf 68* and RORg DNA counter inactive.
`Cc1ccc(-n2nc3c(N4CCC(C(=O)NCCc5cccs5)CC4)nnc(C)c3c2C)cc1` gave PG9 Ab binder 12*, Rev-erbA mod 30*, ABCB6 inh MLPCN 105, Exocytosis inh 9, VLA-4 inh 3, PG9 bind confirm 25*, PGV04 Ab binding 36*, NR1D1 mod conf 36* and RORg DNA counter >40.
CCOC(=O)[C@@]12CCC3=C1N(CCC3)C(=O)[C@H](CC(=O)NCc1cccc(C(F)(F)F)c1)C2 was read as Rev-erbA mod -3.
For CC(C)c1ccc(-c2cc(C(=O)N3CCOCC3)c3cc(Br)ccc3n2)cc1 the results were PG9 Ab binder 17*, Rev-erbA mod 63*, ABCB6 inh MLPCN 101, Exocytosis inh -10, VLA-4 inh 7, PG9 bind confirm 30*, PGV04 Ab binding 36* and NR1D1 mod conf 28*.
`COc1cc2cc(C#N)c(SCC(=O)Nc3cc(C)on3)nc2cc1OC` gave PG9 Ab binder 46*, Rev-erbA mod 113*, ABCB6 inh MLPCN 98, Exocytosis inh -7, VLA-4 inh -7, PG9 bind confirm 49*, PGV04 Ab binding 69*, NR1D1 mod conf 75* and RORg DNA counter >40.
`COc1ccc(-n2ncc3c(NCc4ccc5c(c4)OCO5)ncnc32)cc1` gave PG9 Ab binder 16*, Rev-erbA mod 25*, ABCB6 inh MLPCN 97, Exocytosis inh 0, VLA-4 inh 14, PG9 bind confirm 6, PGV04 Ab binding 9 and NR1D1 mod conf -3.
`O=C(c1ccc(NS(=O)(=O)c2ccccc2)cc1)N1CCN(Cc2ccc3c(c2)OCO3)CC1` gave PG9 Ab binder 11*, Rev-erbA mod 2, ABCB6 inh MLPCN 98, Exocytosis inh -2, VLA-4 inh 4, PG9 bind confirm 6 and PGV04 Ab binding 7.
Screening Cc1cc(C)c2cc(C#N)c(NCCNC(=O)c3ccccc3)nc2c1 returned PG9 Ab binder 29*, Rev-erbA mod 18*, Exocytosis inh -8, PG9 bind confirm 25*, PGV04 Ab binding 32* and NR1D1 mod conf 15*.

Screening results as filed in PubChem.
